Screening results as filed in PubChem.
NALP1 yeast inh: blocks the NALP1 inflammasome reconstituted in yeast | S. cerevisiae NALP1/ASC/caspase-1 growth, X-gal OD620, 72 h | actives 0.61% (n = 280,000) | inhibition, % at 10 µM; in the data active = inhibition mostly above about 24%, no sharp cut-off; inactive = mostly below about 32%
MOR-DOR ag-1: OPRM1-OPRD1 heterodimerization agonism. activation, % at 9.3 µM. AID 504326. actives 0.3% (n = 340,000). cells, luminescence
Target sequence (P35372 whole entry, looked up): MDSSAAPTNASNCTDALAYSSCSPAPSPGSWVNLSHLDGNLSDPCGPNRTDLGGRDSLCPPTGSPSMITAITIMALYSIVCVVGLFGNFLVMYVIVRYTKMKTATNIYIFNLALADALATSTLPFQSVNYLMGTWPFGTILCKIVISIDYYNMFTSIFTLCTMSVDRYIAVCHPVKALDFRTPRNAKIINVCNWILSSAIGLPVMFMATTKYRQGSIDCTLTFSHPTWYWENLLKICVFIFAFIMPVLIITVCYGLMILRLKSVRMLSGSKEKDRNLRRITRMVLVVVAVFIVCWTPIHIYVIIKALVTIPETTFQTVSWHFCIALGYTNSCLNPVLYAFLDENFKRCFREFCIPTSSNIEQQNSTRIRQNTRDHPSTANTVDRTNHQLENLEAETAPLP
Target sequence (P41143 whole entry, looked up): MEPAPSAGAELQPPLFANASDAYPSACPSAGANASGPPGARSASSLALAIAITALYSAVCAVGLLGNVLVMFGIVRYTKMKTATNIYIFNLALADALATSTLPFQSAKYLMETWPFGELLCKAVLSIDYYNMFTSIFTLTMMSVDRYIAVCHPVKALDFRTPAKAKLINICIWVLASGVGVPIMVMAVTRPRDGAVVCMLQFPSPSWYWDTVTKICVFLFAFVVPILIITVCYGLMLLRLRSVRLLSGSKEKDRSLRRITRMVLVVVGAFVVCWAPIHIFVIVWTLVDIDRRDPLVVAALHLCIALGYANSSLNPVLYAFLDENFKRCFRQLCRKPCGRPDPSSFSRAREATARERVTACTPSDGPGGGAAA
PolyA inhibitor: blocks polyadenylation in yeast reporter cells; S. cerevisiae SKY197-pL101 polyadenylation reporter, beta-gal luminescence; efflux-impaired pdr1/pdr3 knockout yeast; score 100 = 6 SD above DMSO; actives 0.02% (n = 300,000); activity score, % at 12 µM;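 active = lowest replicate activity score at least 50, where 100 means six control SD above control mean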;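 also: yeast exposed to compound for 9 h at 30 °C; higher score means more reporter readthrough which indicates perturbed polyadenylation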
HTR5A ag ctr: HTR5A agonism, opioid heterodimer counter-screen; HTR5A agonist assay, luminescence, cell-based; P47898; actives 0.61% (n = 340,000); activation, % at 9.3 µM; in the data active = activation mostly above about 9.5%, no sharp cut-off; inactive = mostly below about 7.6%
HTR5A inv ctr: HTR5A inverse agonism, opioid heterodimer counter-screen; AID 504634; actives 0.083% (n = 340,000); P47898; HTR5A cell line, luminescence; inhibition, % at 9.3 µM; in the data active = inhibition mostly above about 23%, no sharp cut-off; inactive = mostly below about 18%
OPRM1-OPRD1 inv: inverse agonists of human mu-delta opioid receptor heterodimerization. P35372+P41143. actives 0.21% (n = 340,000). AID 504357. inhibition, % at 9.3 µM. cell-based MOR-DOR heterodimer luminescence, inverse agonism; in the data active = inhibition above about 22%, passing the limit was not always enough
MOR-DOR ag-2: promotes OPRM1-OPRD1 heterodimerization in HTR5A counter-screen | AID 504913 | actives 13% (n = 800) | U2OS counter-screen cells, complementation luminescence, 3 h | activation, % at 9.3 µM | shares compounds with HTR5A ag ctr
HTR5A ag conf: HTR5A (human) agonism, confirmation | shares compounds with HTR5A ag ctr | HTR5A agonist cell assay, luminescence | activation, % at 9.3 µM | actives 17% (n = 800); in the data active = activation above about 17%
A number is an active result. Compounds with a hit are over-represented: about 1.6% of the library has one in this group of screens. Rule as the data show it, unless noted: active = activation above about 18%; inactive = the rest.

How did COc1ccc(NC(=S)NCCc2c[nH]c3ccc(OC)cc23)c(OC)c1 do in these assays?
NALP1 yeast inh: 29; MOR-DOR ag-1: inactive; PolyA inhibitor: inactive; HTR5A ag ctr: 16; HTR5A inv ctr: inactive; OPRM1-OPRD1 inv: inactive; MOR-DOR ag-2: inactive; HTR5A ag conf: inactive

Results for O=C1CCc2cc(S(=O)(=O)NCc3ccccc3Cl)cc3c2N1CC3 ?
MOR-DOR ag-1: inactive; PolyA inhibitor: inactive; HTR5A ag ctr: inactive; HTR5A inv ctr: inactive; OPRM1-OPRD1 inv: inactive

What do the screens show for `CCOc1ccc(N2C(=O)CC(NCCc3c[nH]c4ccccc34)C2=O)cc1` (stereo unspecified)?
NALP1 yeast inh: inactive; MOR-DOR ag-1: inactive; PolyA inhibitor: inactive; HTR5A ag ctr: 71; HTR5A inv ctr: inactive; OPRM1-OPRD1 inv: inactive; MOR-DOR ag-2: inactive; HTR5A ag conf: inactive

What do the screens show for `COC(=O)CCC(=O)OC1(C)C(=O)C2=CN(CCc3c[nH]c4ccccc34)C(c3ccc(OC)cc3)=CC2=C(Br)C1=O` (stereo unspecified)?
MOR-DOR ag-1: inactive; PolyA inhibitor: inactive; HTR5A ag ctr: 38; HTR5A inv ctr: inactive; OPRM1-OPRD1 inv: inactive; MOR-DOR ag-2: 86; HTR5A ag conf: inactive

How did CC1CCC2(CC1)NC(=O)N(CC(=O)Nc1sc3c(c1C(N)=O)CCC3)C2=O (stereo unspecified) do in these assays?
NALP1 yeast inh: inactive; MOR-DOR ag-1: inactive; PolyA inhibitor: inactive; HTR5A ag ctr: inactive; HTR5A inv ctr: inactive; OPRM1-OPRD1 inv: inactive

How did NC(=O)c1cc([N+](=O)[O-])ccc1NCC1CCCCC1 do in these assays?
MOR-DOR ag-1: inactive; HTR5A ag ctr: 16; HTR5A inv ctr: inactive; OPRM1-OPRD1 inv: inactive; MOR-DOR ag-2: inactive; HTR5A ag conf: inactive

What do the screens show for `O=C(Nc1ccc2c(c1)CCCN2C(=O)c1ccco1)c1cc([N+](=O)[O-])ccc1Cl`?
MOR-DOR ag-1: inactive; PolyA inhibitor: inactive; HTR5A ag ctr: inactive; HTR5A inv ctr: inactive; OPRM1-OPRD1 inv: inactive

How did CC(=O)c1ccc(S(=O)(=O)NCCC(=O)NC2CCN(Cc3ccccc3)CC2)cc1 do in these assays?
MOR-DOR ag-1: inactive; HTR5A ag ctr: inactive; HTR5A inv ctr: inactive; OPRM1-OPRD1 inv: inactive

Results for COc1ccc(NC(=S)NCCc2c[nH]c3ccccc23)c(OC)c1 ?
NALP1 yeast inh: inactive; MOR-DOR ag-1: inactive; PolyA inhibitor: inactive; HTR5A ag ctr: inactive; HTR5A inv ctr: inactive; OPRM1-OPRD1 inv: inactive

How did O=C(NN1C(=O)c2ccccc2C1=O)C1CC2CCC1C2 (stereo unspecified) do in these assays?
NALP1 yeast inh: inactive; MOR-DOR ag-1: inactive; PolyA inhibitor: inactive; HTR5A ag ctr: 14; HTR5A inv ctr: inactive; OPRM1-OPRD1 inv: inactive; MOR-DOR ag-2: inactive; HTR5A ag conf: inactive

Results for COc1ccccc1NCC(=O)N/N=C/c1sccc1C ?
NALP1 yeast inh: inactive; MOR-DOR ag-1: inactive; PolyA inhibitor: inactive; HTR5A ag ctr: 26; HTR5A inv ctr: inactive; OPRM1-OPRD1 inv: inactive; MOR-DOR ag-2: inactive; HTR5A ag conf: inactive

What do the screens show for `COc1cccc(CNC(=O)CCc2nnc3ccc(NCCCN4CCCC4=O)nn23)c1`?
NALP1 yeast inh: inactive; MOR-DOR ag-1: inactive; PolyA inhibitor: inactive; HTR5A ag ctr: 17; HTR5A inv ctr: inactive; OPRM1-OPRD1 inv: inactive; MOR-DOR ag-2: inactive; HTR5A ag conf: inactive

Results for Cc1ccccc1C(=O)NNC(=O)c1cccc([N+](=O)[O-])c1 ?
NALP1 yeast inh: inactive; MOR-DOR ag-1: inactive; PolyA inhibitor: inactive; HTR5A ag ctr: 17; HTR5A inv ctr: inactive; OPRM1-OPRD1 inv: inactive; MOR-DOR ag-2: inactive; HTR5A ag conf: inactive

What do the screens show for `CC(C)C(C(=O)Nc1ccccc1)N1C(=O)c2ccccc2C1=O` (stereo unspecified)?
NALP1 yeast inh: inactive; MOR-DOR ag-1: inactive; PolyA inhibitor: inactive; HTR5A ag ctr: inactive; HTR5A inv ctr: inactive; OPRM1-OPRD1 inv: inactive

What do the screens show for `Cc1cccc(C(=O)Nc2ccc(N3CCN(S(C)(=O)=O)CC3)cc2)c1`?
NALP1 yeast inh: inactive; MOR-DOR ag-1: inactive; PolyA inhibitor: inactive; HTR5A ag ctr: inactive; HTR5A inv ctr: inactive; OPRM1-OPRD1 inv: inactive

How did CCOC(=O)N1CCN(C(=O)CCC(=O)N2CCOc3ccc(C)cc32)CC1 do in these assays?
NALP1 yeast inh: inactive; MOR-DOR ag-1: inactive; PolyA inhibitor: inactive; HTR5A ag ctr: 21; HTR5A inv ctr: inactive; OPRM1-OPRD1 inv: inactive; MOR-DOR ag-2: inactive; HTR5A ag conf: inactive

Results for COc1ccc(C(=O)Nc2cccc([N+](=O)[O-])c2)cc1Br ?
MOR-DOR ag-1: inactive; PolyA inhibitor: inactive; HTR5A ag ctr: 19; HTR5A inv ctr: inactive; OPRM1-OPRD1 inv: inactive; MOR-DOR ag-2: inactive; HTR5A ag conf: inactive

Results for Cc1cc(=O)n(-c2ccccc2)n1C ?
MOR-DOR ag-1: inactive; HTR5A ag ctr: inactive; HTR5A inv ctr: inactive; OPRM1-OPRD1 inv: inactive

Results for c1cncc(-c2nc3ccccn3c2Nc2ccc3c(c2)OCCO3)c1 ?
NALP1 yeast inh: inactive; MOR-DOR ag-1: inactive; PolyA inhibitor: inactive; HTR5A ag ctr: 30; HTR5A inv ctr: inactive; OPRM1-OPRD1 inv: inactive; MOR-DOR ag-2: inactive; HTR5A ag conf: inactive

How did CC1=NN(c2ccc(C)c(C)c2)C(=O)/C1=C\C=C\c1ccc([N+](=O)[O-])o1 do in these assays?
NALP1 yeast inh: inactive; MOR-DOR ag-1: inactive; PolyA inhibitor: inactive; HTR5A ag ctr: 16; HTR5A inv ctr: inactive; OPRM1-OPRD1 inv: inactive; MOR-DOR ag-2: inactive; HTR5A ag conf: inactive

How did O=C(NCCc1c[nH]c2ccccc12)C(=O)NCC1OCCCN1S(=O)(=O)c1ccccc1 (stereo unspecified) do in these assays?
NALP1 yeast inh: inactive; MOR-DOR ag-1: inactive; PolyA inhibitor: inactive; HTR5A ag ctr: 48; HTR5A inv ctr: inactive; OPRM1-OPRD1 inv: inactive; MOR-DOR ag-2: inactive; HTR5A ag conf: 47

Results for COc1ccc(CC(=O)Nc2nc3ccccc3[nH]2)cc1 ?
NALP1 yeast inh: inactive; MOR-DOR ag-1: inactive; PolyA inhibitor: inactive; HTR5A ag ctr: inactive; HTR5A inv ctr: inactive; OPRM1-OPRD1 inv: inactive

How did COc1cc(CNCCc2c[nH]c3ccccc23)ccc1OCc1ccccc1F do in these assays?
NALP1 yeast inh: inactive; MOR-DOR ag-1: inactive; PolyA inhibitor: inactive; HTR5A ag ctr: inactive; HTR5A inv ctr: inactive; OPRM1-OPRD1 inv: inactive

How did CC(C)CNS(=O)(=O)c1ccc(CCC(=O)NCCC2=CCCCC2)cc1 do in these assays?
NALP1 yeast inh: inactive; MOR-DOR ag-1: inactive; PolyA inhibitor: inactive; HTR5A ag ctr: inactive; HTR5A inv ctr: inactive; OPRM1-OPRD1 inv: inactive

What do the screens show for `COC(=O)c1cc(OC)c(OC)cc1NC(=O)c1ccco1`?
NALP1 yeast inh: inactive; MOR-DOR ag-1: inactive; PolyA inhibitor: inactive; HTR5A ag ctr: inactive; HTR5A inv ctr: inactive; OPRM1-OPRD1 inv: inactive
